Experimental data as given in PubChem BioAssay (NCATS).
Records with an inconclusive call do not appear. The source made the active and inactive calls. Calls follow the shape of the dose curve; as a rule, active = well fitted curve in the direction sought with a large enough effect; inconclusive = small, poorly fitted or top-dose-only effect, or another doubt; inactive = no such curve, though single readings can be large; an effect the other way counts as inactive or inconclusive.

Assays:
[1] = qHTS of pediatric cancer cell lines to identify multiple opportunities for drug repurposing: Primary screen for OHS-50 cells (AID 1347103);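 also: plate controls were DMSO neutral control for no effect and bortezomib positive control for full effect; nearly all actives have a fitted effect of over 40% in size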
Outline: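 Cells (500-1,000/well) rested 5 h, then received compounds for 48 h; metabolically active cells were measured by CellTiter-Glo luminescence. Final concentrations spanned up to 46 µM (MIPE, 11-point) or 0.59 nM-46 µM (NPC, 8-point) in primary screens, 11-point in follow-ups.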

[2] = qHTS of pediatric cancer cell lines to identify multiple opportunities for drug repurposing: Primary screen for RD cells (AID 1347104);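 also: plate controls were DMSO for no effect and bortezomib for full effect; nearly all actives have a fitted effect of over 55% in size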
Outline: (§1)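 Cells plated at 500-1,000/well in growth medium, compounds added after 5 h. MIPE tested at 11 points (from 0.78 nM), NPC at 8 points (from 0.59 nM). CellTiter-Glo luminescence after 48 h; concentration-response curves from primary screen.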

[3] = qHTS of pediatric cancer cell lines to identify multiple opportunities for drug repurposing: Primary screen for MG 63 (6-TG R) cells (AID 1347105); also: % is scaled to controls: 0 for no effect and ±100 for the full control effect; nearly all actives have a fitted effect of over 50% in size
Outline: as §1

[4] = qHTS of pediatric cancer cell lines to identify multiple opportunities for drug repurposing: Primary screen for control Hh wild type fibroblast cells (AID 1347106);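 also: series mostly up to about 46 µM; % is scaled to controls: 0 for no effect and ±100 for the full control effect; a drop in luminescence marks cytotoxicity and a rise apparent proliferation; nearly all actives have a fitted effect of over 55% in size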
Outline: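 Cells (500-1,000/well) in growth media were settled 5 h at 37 degrees C, then given compounds for 48 h. Viability was read as CellTiter-Glo luminescence. Primary runs used MIPE at 11 points (0.78 nM-46 µM) and NPC at 8 points (0.59 nM-46 µM); follow-ups used 11 points.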

[5] = qHTS of pediatric cancer cell lines to identify multiple opportunities for drug repurposing: Primary screen for Rh30 cells (AID 1347107); also: series mostly up to about 46 µM; % is scaled to controls: 0 for no effect and ±100 for the full control effect; nearly all actives have a fitted effect of over 75% in size
Outline: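 Viability after 48 h compound treatment at 37C, 500-1,000 cells/well, read as ATP luminescence with CellTiter-Glo. Primary screens used 11-point (MIPE, 0.78 nM-46 µM) or 8-point (NPC, 0.59 nM-46 µM) final concentrations; follow-up screens used 11-point dilutions.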

[6] = qHTS of pediatric cancer cell lines to identify multiple opportunities for drug repurposing: Primary screen for Rh41 cells (AID 1347108);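 also: series mostly up to about 46 µM; luminescence drop marks cytotoxic hits; nearly all actives have a fitted effect of over 70% in size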
Outline: as §1

CO/N=C(\C(=O)O)c1csc(NC(=O)CCl)n1
inactive: Potency [1] | Potency [2] | Potency [3] | Potency [4] | Potency [5] | Potency [6]

CO/N=C(/C(=O)N[C@@H]1C(=O)N2C(C(=O)O)=C(Cn3nnc(C)n3)CS[C@H]12)c1csc(N)n1
inactive: Potency [1] | Potency [2] | Potency [3] | Potency [4] | Potency [5] | Potency [6]

CN=C(N)NC(=O)Nc1c(C)cccc1C
inactive: Potency [1] | Potency [2] | Potency [3] | Potency [4] | Potency [5] | Potency [6]

CCN1CCN(C(=O)N[C@@H](C(=O)N[C@@H]2C(=O)N3[C@@H]2SC(C)(C)[C@H]3C(=O)O)c2ccccc2)C(=O)C1=O
inactive: Potency [1] | Potency [2] | Potency [3] | Potency [4] | Potency [5] | Potency [6]

O=C1NC(c2ccccc2)(c2ccccc2)C(=O)N1COP(=O)(O)O
inactive: Potency [1] | Potency [2] | Potency [3] | Potency [4] | Potency [5] | Potency [6]

OCc1cccnc1
inactive: Potency [1] | Potency [2] | Potency [3] | Potency [4] | Potency [5] | Potency [6]

CC(=O)N[C@@H](CCC(N)=O)C(=O)O
inactive: Potency [1] | Potency [2] | Potency [3] | Potency [4] | Potency [5] | Potency [6]

CCOC(=O)CN1CCCC1=O
inactive: Potency [1] | Potency [2] | Potency [3] | Potency [4] | Potency [5] | Potency [6]

C[N+]1(C)CCC(OC(=O)C(O)(c2ccccc2)C2CCCC2)C1 (stereo not drawn)
inactive: Potency [1] | Potency [2] | Potency [3] | Potency [4] | Potency [5] | Potency [6]

O=[N+]([O-])c1cncn1CCN1CCOCC1
inactive: Potency [1] | Potency [2] | Potency [3] | Potency [4] | Potency [5] | Potency [6]

CC1(C)O[C@@H]2C[C@H]3[C@@H]4CCC5=CC(=O)C=C[C@]5(C)[C@@]4(F)[C@@H](O)C[C@]3(C)[C@]2(C(=O)CO)O1
inactive: Potency [1] | Potency [2] | Potency [3] | Potency [4] | Potency [5] | Potency [6]

O=C(O)CCCC[C@@H]1SC[C@@H]2NC(=O)N[C@@H]21
inactive: Potency [1] | Potency [2] | Potency [3] | Potency [4] | Potency [5] | Potency [6]

Oc1ccccc1-c1nnco1
inactive: Potency [1] | Potency [2] | Potency [3] | Potency [4] | Potency [5] | Potency [6]

CCOC(=O)C(O)c1ccccc1 (stereo not drawn)
inactive: Potency [1] | Potency [2] | Potency [3] | Potency [4] | Potency [5] | Potency [6]

C/C(=C1\CCOC(=O)S1)N(C=O)Cc1cnc(C)nc1N
inactive: Potency [1] | Potency [2] | Potency [3] | Potency [4] | Potency [5] | Potency [6]

Nc1c[n+](N2CCOCC2)no1
inactive: Potency [1] | Potency [2] | Potency [3] | Potency [4] | Potency [5] | Potency [6]

NS(=O)(=O)c1ccc(N2CCCCS2(=O)=O)cc1
inactive: Potency [1] | Potency [2] | Potency [3] | Potency [4] | Potency [5] | Potency [6]

CCOC(=O)C(=O)c1csc(NC=O)n1
inactive: Potency [1] | Potency [2] | Potency [3] | Potency [4] | Potency [5] | Potency [6]

O=C(CS(=O)Cc1ccco1)NC/C=C\COc1cc(CN2CCCCC2)ccn1 (stereo not drawn)
inactive: Potency [1] | Potency [2] | Potency [3] | Potency [4] | Potency [5] | Potency [6]

O=C(O)Cn1cnnn1
inactive: Potency [1] | Potency [2] | Potency [3] | Potency [4] | Potency [5] | Potency [6]

CC(=O)O[C@H]1CC[C@@]2(C)C(=CC[C@@H]3[C@@H]2CC[C@]2(C)C(C(C)=O)=CC[C@@H]32)C1
inactive: Potency [1] | Potency [2] | Potency [3] | Potency [4] | Potency [5] | Potency [6]

CC(C)C[C@H](NC(=O)CNC(=O)[C@H](Cc1ccc(O)cc1)NC(=O)[C@H](CO)NC(=O)[C@H](Cc1c[nH]c2ccccc12)NC(=O)[C@H](Cc1cnc[nH]1)NC(=O)[C@@H]1CCC(=O)N1)C(=O)N[C@@H](CCCN=C(N)N)C(=O)N1CCC[C@H]1C(=O)NCC(N)=O (stereo in doubt)
inactive: Potency [1] | Potency [2] | Potency [3] | Potency [4] | Potency [5] | Potency [6]

CC(C)(C)C(=O)OCOC(=O)C1N2C(=O)CC2S(=O)(=O)C1(C)C (stereo not drawn)
inactive: Potency [1] | Potency [2] | Potency [3] | Potency [4] | Potency [5] | Potency [6]

CC(C)=CCC/C(C)=C/CC/C(C)=C/CCC(=O)OC/C=C(\C)CCC=C(C)C
inactive: Potency [1] | Potency [2] | Potency [3] | Potency [4] | Potency [5] | Potency [6]

CC1CN(c2cc3c(cc2F)c(=O)c(C(=O)O)cn3-c2ccc(F)cc2F)CCN1 (stereo not drawn)
inactive: activity change, negative = cytotoxic [1] 83% [at 6.18 µM] | activity change, negative = cytotoxic [2] -4.55% [at 4.84 µM] | activity change, negative = cytotoxic [3] 29.5% [at 4.84 µM] | activity change, negative = cytotoxic [4] -8.43% [at 4.84 µM] | activity change, negative = cytotoxic [5] 5.93% [at 4.84 µM] | activity change, negative = cytotoxic [6] 11.4% [at 4.84 µM]

COC(=O)c1cc(Cl)ccc1NS(=O)(=O)C(F)(F)F
inactive: Potency [1] | Potency [2] | Potency [3] | Potency [4] | Potency [5] | Potency [6]

CN1CCC(=C2c3ccccc3CCc3cccnc32)CC1
inactive: Potency [1] | Potency [2] | Potency [3] | Potency [4] | Potency [5] | Potency [6]

O=C(OCC1(COC(=O)c2cccnc2)CCCC(COC(=O)c2cccnc2)(COC(=O)c2cccnc2)C1O)c1cccnc1
inactive: Potency [1] | Potency [2] | Potency [3] | Potency [4] | Potency [5] | Potency [6]
